According to the supplement of paper PMC6555819:

Experiments:
Experiment in all cases: PBM binding z-score (relative to random genomic background probes); higher = stronger binding; sequences stand for … in GC…GCGATTGACAGCGTAGAATGAAGG
[1] = tested on: RARb homodimer (NR concentration 270 nM)
In short: (§1)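 Ligand-free nuclear receptor dimers were applied to custom Agilent 4×180K protein-binding microarrays whose double-stranded probes carried direct-repeat seeds, single-nucleotide variants, half-site ablations and random human genomic background sequences in 34-nt variable regions. Incubation lasted 1 h. Binding z-scores were computed against the random background probes from regression-normalized fluorescence.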

[2] = tested on: RARg:RXRa (NR concentration 270 nM, RXRa partner concentration 90 nM)
In short: as §1

[3] = tested on: RARg homodimer (NR concentration 270 nM)
In short: as §1

[4] = tested on: RXRa DBDmut IVT, anti-RXR (DBD mutation: RXRa K156A/R161A, NR concentration 90 nM)
In short: as §1

[5] = tested on: RXRa homodimer (NR concentration 180 nM)
In short: as §1

[6] = tested on: THRa:RXRa (NR concentration 90 nM, RXRa partner concentration 90 nM)
In short: as §1

[7] = tested on: THRa homodimer (NR concentration 90 nM)
In short: as §1

[8] = tested on: VDR homodimer (NR concentration 270 nM)
In short: as §1

Sequence	PBM binding z-score [1]	PBM binding z-score [2]	PBM binding z-score [3]	PBM binding z-score [4]	PBM binding z-score [5]	PBM binding z-score [6]	PBM binding z-score [7]	PBM binding z-score [8]
GATACAGGGTCAAGGCCAGTGTACGCGTATTGAT	3.55	5.61	5.38	2.22	6.4	3.55	1.08	2.13
TGAGTGAGGTTAAAGATCAGGGAACGTGGCGTCG	1.06	2.51	1.37	1.05	4.01	2.43	0.575	0.834
TCATATAGGTAAATGCTAGGTGAACGTCCGATCT	0.575	0.645	0.417	1.4	0.952	1.56	0.84	0.0802
ACAGTCAGGTGAGTGAAGGTAACTCAGCTGGACG	-0.0774	0.2	0.617	-0.471	0.122	1.63	-0.205	-0.58
CCTATTAGTTGACCATAAGGGCAACCGAAGCTCG	2.05	1.31	0.855	0.655	1.02	2.02	1.34	1.07
GCAGACAGGTGAAACGCAGGTAATTCAGGGTGGC	0.413	0.684	0.304	-0.376	0.614	1.38	-0.381	-0.586
ACTATTAGTTGAGACGATGGCAACCGATAGGTTG	-0.57	0.459	0.26	0.0509	0.0596	-0.111	-0.705	0.236
CCTCGGAGGACAGAGGGTCAGAGCTGTCCGCTTT	2.47	2.45	2.4	-0.382	1.6	1.69	-0.314	-0.0777
TCAGACTGGTGAAGGTAACTCAGGTACGCAGTCG	-0.0938	-0.218	-0.262	0.596	0.463	0.985	0.0816	-0.271
ACTCGGAGGACAAAGGTCAGAGCCACGCCAGTGA	4.56	6.18	5.6	1.27	6.11	3.55	0.686	1.13
AGAACGAGGGCAATGCGTTGATAGCACGGGTGGC	0.934	1.05	1.65	1.2	0.834	0.775	-0.0819	1.17
CCTCGGAGGACAGAAGGTCACAGCTGTCCGCTTT	4.26	4.72	4.05	0.581	3.83	3.36	0.632	0.765
ACTTACGGGTGAACGAGGTTATAGCACGCGTATA	1.2	1.47	0.987	0.294	2.06	2.39	0.511	1.01
TCTAGTTGGTCACAGGTCACACACTCGAAATGCG	3.55	3.75	3.33	1.62	3.83	2.96	1.97	1.7
TCGAGTAGGTTAGTCGGGGCATTGAGCCAACATA	0.349	-0.11	0.0255	0.159	-0.18	1	-0.457	-0.0737
GCACGGAGGACAAGGTCAGAGCTTTGTCCGTAGA	3.22	3.17	3.57	1.01	2.56	2.89	1.58	0.622
CGTACAAGGTCAGAGAGGTCAGTGAATGCCGAGT	5.31	6.28	7.24	3.52	5.95	4.23	2.64	6

Sequence	PBM binding z-score [1]	PBM binding z-score [2]	PBM binding z-score [3]	PBM binding z-score [4]	PBM binding z-score [5]	PBM binding z-score [6]	PBM binding z-score [7]	PBM binding z-score [8]
TCAGACAGGTGAAGGTAACTGAGGTACGCAGTCG	0.685	0.664	0.586	1.05	1.18	1.31	0.494	-0.194
GCTATTAGTTGAAGGGGCAACCGAATGATTCTCG	0.855	0.206	0.529	0.928	0.206	0.0187	-0.194	0.212
TCTTGTAGATCAAGCATGTTAAGAAAGCCTGAGT	-0.365	-0.147	-0.0954	0.943	0.122	-0.0977	-0.856	0.128
ACTATTAGTTGACTTAGGGCAACTGATACGACGC	0.726	0.872	1.07	0.417	0.497	1.31	0.235	0.0906
CCAGACAGGTGAGAAGTTAACTCAGCCTCGATTA	0.312	0.26	0.42	0.268	0.0935	0.0119	-0.003	-0.158
ATCTCTAGGTAAGCCTCAGTTCAGTGAAGAACGC	0.726	0.273	0.0936	0.247	0.103	0.985	1.15	1.21
GCTAGTTGTTCAGTAAAAGGTCACACACCGGTCG	5.07	4.7	4.28	0.628	5.06	3.39	1.77	1.84
CGTCAATGTTCAAGGTAACGTAACAGAAAGCAGC	-0.0496	0.0962	0.453	0.148	0.198	1.56	1.19	0.0285
ACAGACAGGTGATGAAGGTCACTCAGGCTATCAT	3.75	3.15	2.94	0.355	2.67	2.81	0.677	1.51
CCTCGTAGGACAACAGGAGGTCAGAGCTGCCAGA	3.16	3.05	3	0.577	2	2.51	0.709	0.704
AGTAGTTGGTCAGCTGAGGTCACACACAATTCGG	4.45	4.21	4.62	1.36	4.2	4.88	5	3.98
TAGCCTAGGTCATTCAGGGGCCAGTATTGAAAGC	3.3	6.04	4.51	2.08	2.72	3.47	0.833	2.03
CCGAGTAGGGTATGGGGCATTCAGGCAACGGTGA	0.595	-0.153	-0.189	-0.938	0.102	0.159	0.0739	0.36
AGTCTAAGTTCATCTAGGTAACGTAAGATATGCT	2.48	3.58	4.02	4.94	2.6	2.9	0.767	5.9
CCGACTGGGGCATAAGGTTACCTTAAGCCAGCCC	1.66	1.26	0.711	-0.657	0.903	2.3	2.31	-0.441
CGAACTGGGTCATCCAGGACAGTGAATACATTGA	2.71	3.55	3.7	1.35	2.99	3.48	1.25	1.8
CCTACTGGGCCATCAGGTCAATGATATCAACGTT	2.67	2.1	2.2	-0.0866	1.31	3.17	2.24	0.718
